We go through six sequences from publication PMC11006913.

Positions count from the first letter of the chain named.

Common to all, as to experiment: PBM; 200 nM protein, PBS
What all share (conditions): dsDNA, one strand shown

The target in experiment [1] is T1, SIX6 (Homo sapiens, UniProt O95475 114-200, L167I).
T1 sequence: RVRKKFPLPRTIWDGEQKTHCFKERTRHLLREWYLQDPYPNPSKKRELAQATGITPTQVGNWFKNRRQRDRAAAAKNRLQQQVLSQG

In experiment [2] the target is T2, SIX6 (Homo sapiens, UniProt O95475 114-200, L143V).
T2 sequence: T1 sequence with L30V, I54L

The target in experiment [3] is T3, SIX6 (Homo sapiens, UniProt O95475 114-200, H141N).
T3 sequence: T1 sequence with H28N, I54L

Experiment [4] concerns the target T4, SIX6 (Homo sapiens, UniProt O95475 114-200, T165P).
T4 sequence: T1 sequence with T52P, I54L

In experiment [5] the target is T5, SIX6 (Homo sapiens, UniProt O95475 114-200, L167M).
T5 sequence: T1 sequence with I54M

Experiment [6] addresses T6, SIX6 (Homo sapiens, UniProt O95475 114-200, L143M).
T6 sequence: T1 sequence with L30M, I54L

Experiment [7] deals with T7, SIX6 (Homo sapiens, UniProt O95475 114-200, L143I).
T7 sequence: T1 sequence with L30I, I54L

Experiment [8] deals with T8, SIX6 (Homo sapiens, UniProt O95475 114-200, T165G).
T8 sequence: T1 sequence with T52G, I54L

For experiment [9], the target named is T9, SIX6 (Homo sapiens, UniProt O95475 114-200, T139Q).
T9 sequence: T1 sequence with T26Q, I54L

For experiment [10], the target named is T10, SIX6 (Homo sapiens, UniProt O95475 114-200, T165A).
T10 sequence: T1 sequence with T52A, I54L

Experiment [11] deals with T11, SIX6 (Homo sapiens, UniProt O95475 114-200, L167V).
T11 sequence: T1 sequence with I54V

In experiment [12] the target is T12, SIX6 (Homo sapiens, UniProt O95475 114-200).
T12 sequence: T1 sequence with I54L

The target in experiment [13] is T13, SIX6 (Homo sapiens, UniProt O95475 114-200, T165I).
T13 sequence: T1 sequence with T52I, I54L

Turning to CCCCAGCG, the binding signal in [1] is 9.09 upbm affinity estimate (log intensity, higher = more binding, comparable within an allelic series); in [2], 8.99 upbm affinity estimate (log intensity, higher = more binding, comparable within an allelic series); in [3], 9.25 upbm affinity estimate (log intensity, higher = more binding, comparable within an allelic series); in [4], 9.01 upbm affinity estimate (log intensity, higher = more binding, comparable within an allelic series); in [5], 9.24 upbm affinity estimate (log intensity, higher = more binding, comparable within an allelic series); in [6], 9.04 upbm affinity estimate (log intensity, higher = more binding, comparable within an allelic series). Besides, the binding signal in experiment [7] was 9 upbm affinity estimate (log intensity, higher = more binding, comparable within an allelic series); in experiment [8] it was 9.14 upbm affinity estimate (log intensity, higher = more binding, comparable within an allelic series); in experiment [9], 9.23 upbm affinity estimate (log intensity, higher = more binding, comparable within an allelic series); in experiment [10], 9.18 upbm affinity estimate (log intensity, higher = more binding, comparable within an allelic series); in experiment [11] it was 9.13 upbm affinity estimate (log intensity, higher = more binding, comparable within an allelic series); in experiment [12] it was 9.15 upbm affinity estimate (log intensity, higher = more binding, comparable within an allelic series). In addition, the binding signal in [13] was 9.2 upbm affinity estimate (log intensity, higher = more binding, comparable within an allelic series).

As for GGCCTCCA, the binding signal was 8.94 upbm affinity estimate (log intensity, higher = more binding, comparable within an allelic series) in experiment [1]; 8.93 upbm affinity estimate (log intensity, higher = more binding, comparable within an allelic series) in experiment [2]; 8.87 upbm affinity estimate (log intensity, higher = more binding, comparable within an allelic series) in experiment [3]; 9.13 upbm affinity estimate (log intensity, higher = more binding, comparable within an allelic series) in experiment [4]; 8.94 upbm affinity estimate (log intensity, higher = more binding, comparable within an allelic series) in experiment [5]; 8.87 upbm affinity estimate (log intensity, higher = more binding, comparable within an allelic series) in [6]. The binding signal was 8.9 upbm affinity estimate (log intensity, higher = more binding, comparable within an allelic series) in experiment [7]; 9 upbm affinity estimate (log intensity, higher = more binding, comparable within an allelic series) in experiment [8]; 8.8 upbm affinity estimate (log intensity, higher = more binding, comparable within an allelic series) in [9]; 8.84 upbm affinity estimate (log intensity, higher = more binding, comparable within an allelic series) in experiment [10]; 9.03 upbm affinity estimate (log intensity, higher = more binding, comparable within an allelic series) in [11]; 8.82 upbm affinity estimate (log intensity, higher = more binding, comparable within an allelic series) in experiment [12]. Also, in experiment [13], the binding signal is 8.87 upbm affinity estimate (log intensity, higher = more binding, comparable within an allelic series).

As to GATACCCC, the binding signal in experiment [1] was 11.5 upbm affinity estimate (log intensity, higher = more binding, comparable within an allelic series); in experiment [2], 10.4 upbm affinity estimate (log intensity, higher = more binding, comparable within an allelic series); in experiment [3], 11.5 upbm affinity estimate (log intensity, higher = more binding, comparable within an allelic series); in [4], 9.41 upbm affinity estimate (log intensity, higher = more binding, comparable within an allelic series); in experiment [5], 11 upbm affinity estimate (log intensity, higher = more binding, comparable within an allelic series); in experiment [6], 11.2 upbm affinity estimate (log intensity, higher = more binding, comparable within an allelic series). Besides, the binding signal in [7] was 10.5 upbm affinity estimate (log intensity, higher = more binding, comparable within an allelic series); in experiment [8] it was 11.6 upbm affinity estimate (log intensity, higher = more binding, comparable within an allelic series); in [9], 11.4 upbm affinity estimate (log intensity, higher = more binding, comparable within an allelic series); in experiment [10] it was 11.3 upbm affinity estimate (log intensity, higher = more binding, comparable within an allelic series); in experiment [11] it was 11.2 upbm affinity estimate (log intensity, higher = more binding, comparable within an allelic series); in experiment [12], 11.3 upbm affinity estimate (log intensity, higher = more binding, comparable within an allelic series). Moreover, the binding signal in experiment [13] is 11.2 upbm affinity estimate (log intensity, higher = more binding, comparable within an allelic series).

As for ATATACAC, the binding signal is 10.9 upbm affinity estimate (log intensity, higher = more binding, comparable within an allelic series) in [1]; 10.4 upbm affinity estimate (log intensity, higher = more binding, comparable within an allelic series) in experiment [2]; 10.9 upbm affinity estimate (log intensity, higher = more binding, comparable within an allelic series) in experiment [3]; 10.1 upbm affinity estimate (log intensity, higher = more binding, comparable within an allelic series) in [4]; 10.8 upbm affinity estimate (log intensity, higher = more binding, comparable within an allelic series) in experiment [5]; 10.9 upbm affinity estimate (log intensity, higher = more binding, comparable within an allelic series) in experiment [6]. For the same sequence, the binding signal is 10.4 upbm affinity estimate (log intensity, higher = more binding, comparable within an allelic series) in [7]; 11.1 upbm affinity estimate (log intensity, higher = more binding, comparable within an allelic series) in experiment [8]; 11 upbm affinity estimate (log intensity, higher = more binding, comparable within an allelic series) in experiment [9]; 10.9 upbm affinity estimate (log intensity, higher = more binding, comparable within an allelic series) in [10]; 10.7 upbm affinity estimate (log intensity, higher = more binding, comparable within an allelic series) in experiment [11]; 10.9 upbm affinity estimate (log intensity, higher = more binding, comparable within an allelic series) in [12]. For the same sequence, the binding signal in experiment [13] is 10.9 upbm affinity estimate (log intensity, higher = more binding, comparable within an allelic series).

Consider CGCCCACC, for which the binding signal in [1] is 9.03 upbm affinity estimate (log intensity, higher = more binding, comparable within an allelic series); in experiment [2] it was 9.02 upbm affinity estimate (log intensity, higher = more binding, comparable within an allelic series); in [3], 9.04 upbm affinity estimate (log intensity, higher = more binding, comparable within an allelic series); in experiment [4] it was 9.15 upbm affinity estimate (log intensity, higher = more binding, comparable within an allelic series); in [5] it was 9.04 upbm affinity estimate (log intensity, higher = more binding, comparable within an allelic series); in experiment [6], 9.02 upbm affinity estimate (log intensity, higher = more binding, comparable within an allelic series). Further, the binding signal in experiment [7] is 9.17 upbm affinity estimate (log intensity, higher = more binding, comparable within an allelic series); in experiment [8] it was 9.11 upbm affinity estimate (log intensity, higher = more binding, comparable within an allelic series); in experiment [9], 9.21 upbm affinity estimate (log intensity, higher = more binding, comparable within an allelic series); in [10], 9.07 upbm affinity estimate (log intensity, higher = more binding, comparable within an allelic series); in experiment [11] it was 9.06 upbm affinity estimate (log intensity, higher = more binding, comparable within an allelic series); in experiment [12], 9.1 upbm affinity estimate (log intensity, higher = more binding, comparable within an allelic series). Besides, in experiment [13], the binding signal is 9.03 upbm affinity estimate (log intensity, higher = more binding, comparable within an allelic series).

Consider GCCGCGGC, for which the binding signal in experiment [1] was 9.02 upbm affinity estimate (log intensity, higher = more binding, comparable within an allelic series); in [2], 8.88 upbm affinity estimate (log intensity, higher = more binding, comparable within an allelic series); in [3] it was 8.98 upbm affinity estimate (log intensity, higher = more binding, comparable within an allelic series); in experiment [4], 9.04 upbm affinity estimate (log intensity, higher = more binding, comparable within an allelic series); in experiment [5] it was 8.87 upbm affinity estimate (log intensity, higher = more binding, comparable within an allelic series); in [6] it was 9.03 upbm affinity estimate (log intensity, higher = more binding, comparable within an allelic series). Moreover, the binding signal in experiment [7] is 8.95 upbm affinity estimate (log intensity, higher = more binding, comparable within an allelic series); in experiment [8] it was 9.01 upbm affinity estimate (log intensity, higher = more binding, comparable within an allelic series); in [9], 9.14 upbm affinity estimate (log intensity, higher = more binding, comparable within an allelic series); in experiment [10], 8.95 upbm affinity estimate (log intensity, higher = more binding, comparable within an allelic series); in experiment [11], 9.01 upbm affinity estimate (log intensity, higher = more binding, comparable within an allelic series); in experiment [12] it was 9 upbm affinity estimate (log intensity, higher = more binding, comparable within an allelic series). For the same sequence, in experiment [13], the binding signal is 8.83 upbm affinity estimate (log intensity, higher = more binding, comparable within an allelic series).
